# Laboratory results published in PubChem BioAssay AID2540 (Sanford-Burnham Center for Chemical Genomics, 2010).
# The campaign covered roughly 330,000 compounds. About 4,100 (1.2%) were called active. The sample as a whole holds a higher share of actives than the screen did. Unmarked numbers belong to inactive results. Rule as the data show it: active = inhibition above about 50%; inactive = the rest.
# Biological target: Sentrin-specific protease 8 (Homo sapiens) (UniProt Q96LD8)
# Experiment: blockers of human SENP8 peptidase activity – biochemical, luminescence, primary screen (AID 2540)
# Settings: purified SENP8, Z-RLRGG-aminoluciferin cleavage, at 10 µM, hits give high values
# Sequence of Sentrin-specific protease 8 (Homo sapiens) (Q96LD8 whole entry, looked up): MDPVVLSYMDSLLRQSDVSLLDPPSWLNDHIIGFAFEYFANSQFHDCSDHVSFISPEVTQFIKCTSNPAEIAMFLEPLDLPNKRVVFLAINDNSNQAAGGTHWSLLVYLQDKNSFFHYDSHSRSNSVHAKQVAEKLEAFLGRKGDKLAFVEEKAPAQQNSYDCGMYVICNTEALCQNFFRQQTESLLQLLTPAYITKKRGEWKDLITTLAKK
row,SMILES,inhibition
1,Cc1cc(C(=O)CCl)c(C)n1CC1COc2ccccc2O1 (stereo not drawn),-8.88%
2,O=C(c1ccncc1)c1ccc([N+](=O)[O-])cc1,-5.02%
3,COCC(C)NC(=O)COc1nncc2ccccc12 (stereo not drawn),-1.01%
4,CCOC(=O)C1CCN(S(=O)(=O)c2ccc3c(c2)N(C)C(=O)CC(=O)N3C)CC1,2.4%
5,CCn1nc(C)c(/C=N/NC(=O)Cc2ccc(Cl)cc2)c1C,-9.56%
6,CC1CN(S(=O)(=O)c2ccc(C(=O)Nc3sccc3C(N)=O)cc2)CC(C)O1 (stereo not drawn),-3.19%
7,Cc1ccc2nc(N3CCN(C(=O)c4ccco4)CC3)sc2c1,-13.8%
8,Cc1cccc(C(=O)Nc2nnc(S(=O)(=O)N3CCCCCC3)s2)c1,18.3%
9,COc1ccc(/C=C2\SC(=O)N(CCC(=O)NC3CCS(=O)(=O)C3)C2=O)cc1 (stereo not drawn),2.13%
10,COc1ccc(-c2nc(-c3ccccc3)no2)c(OC)c1,98% (active)
11,COC(=O)c1ccc(NCC(=O)c2ccccc2)cc1,92.3% (active)
12,CNC(C)C#Cc1ccc2sc3cc(OC)c(OC)cc3c(=O)c2c1 (stereo not drawn),70.5% (active)
13,O=C(Cc1ccccc1)NNS(=O)(=O)c1ccc([N+](=O)[O-])cc1,-1.17%
14,CNc1nc(Nc2ccc(C)c(Cl)c2)nc(N)c1[N+](=O)[O-],96.8% (active)
15,COc1ccc(CCc2nc(-c3cccs3)no2)cc1,-14.5%
16,CCOC(=O)c1cnc2sccn2c1=O,-2.74%
17,Cc1ccc(C)c(NC(=O)NNC(=O)c2ccc3ccccc3c2O)c1,-2.4%
18,Cc1ccc(NC(=O)CSCC(=O)Nc2sccc2C#N)cc1,10.4%
19,Cc1ccc(-c2cc(N)on2)cc1,-6.42%
20,O=C(CCNC(=O)c1ccccc1Cl)NCc1ccco1,-2.13%
21,O=C(CSc1cccc[n+]1[O-])NCCCc1ccccc1,3.26%
22,CCN1CCN(c2cc3nc(C)n(Cc4ccccc4)c(=O)c3cc2NC(=O)c2ccccc2F)CC1,-6.48%
23,CCCCOc1ccc(-c2nnc(-c3ccco3)o2)cc1,64.8% (active)
24,CCOc1ccccc1N1C(=O)CC(Sc2nccc(C)n2)C1=O (stereo not drawn),1.56%

row,SMILES,inhibition
1,CCCC(=O)Nc1cccc(NC(=S)NC(=O)C(C)Oc2ccc(Cl)cc2Cl)c1 (stereo not drawn),-4.44%
2,Cc1c(Cl)cccc1NC(=O)NCc1ccc(C)n1C,-0.511%
3,COc1ccccc1C1=CC(=O)C[C@H](c2ccc(F)cc2)C1,-4.36%
4,Cc1nc(N2CCCCC2)sc1C=O,1.41%
5,O=C(Cn1cc(C(=O)C2CC2)c2ccccc21)Nc1ccccc1Cl,5.51%
6,O=C(O)C(F)(F)C(NCc1ccccc1)c1ccccc1 (stereo not drawn),-6.64%
7,CC1(C)C2CC=C(/C=N/NC(=O)c3ccc(Cl)cc3)C1C2 (stereo not drawn),-0.62%
8,COCCN(C(=O)CSCc1ccc(C)cc1)c1c(N)n(CC(C)C)c(=O)[nH]c1=O,-1.3%
9,N#C/C(=C\c1cccnc1)C(=O)Nc1ccc(SC(F)F)cc1,7.81%
10,CC12CCC(C(=O)N(CCC#N)CCC#N)(CC1=O)C2(C)C (stereo not drawn),-1.58%
11,Cn1nnnc1-c1cc(Cl)cc(Cl)c1,3.44%
12,CCc1ccc(NC(=O)C(=O)NNC(=O)c2cccs2)cc1,69.7% (active)
13,Cc1ccc(CCCOC(=O)C[N+]2(C)CCCCC2)cc1,7.71%
14,Cc1ccc2nc(-c3ccc(Br)cc3)cn2c1,74.4% (active)
15,Cc1ccc(C)c(-n2c(SCC(=O)O)nc3sc4c(c3c2=O)CCCC4)c1,-9.61%
16,COc1cc(/C=C/C(=O)O)cc(S(=O)(=O)Nc2ccccc2C(=O)NCCc2ccccc2)c1OC,0.693%
17,CCCN1CC=C2C(C#N)=C(N)C(C#N)(C#N)C(c3cc(OC)ccc3OC)C2C1 (stereo not drawn),0.594%
18,Cc1ccsc1C(=O)OCC(=O)c1cc(C)n(CC2CCCO2)c1C (stereo not drawn),91.1% (active)
19,Cc1ccc(NS(=O)(=O)c2ccc(C(C)C)cc2)cc1S(=O)(=O)N1CCOCC1,-8.64%
20,COc1cc(SC)ccc1C(=O)Nc1cc(C)ccn1,39%
21,N#Cc1ccccc1NC(=O)c1ccc2c(c1)OCO2,0.633%
22,c1ccc2sc(NN=C3CCCC3)nc2c1,72% (active)
23,O=C(Nc1cccc(NC(=O)c2cccc(F)c2)c1)c1ccccc1,-15.3%
24,O=C1c2ccccc2-c2ncnc3c(N4CCOCC4)cc(N4CCOCC4)c1c23,-2.88%

row,SMILES,inhibition
1,CC(=O)c1cc2c(cc1NC(=O)CN1CCCCCC1)OCO2,6.92%
2,O=C(COC(=O)c1c2c(nc3ccccc13)CCCC2)c1ccc(Br)s1,-1.41%
3,Cc1ccc(N2CC(C(=O)Nc3cc(Cl)ccc3-n3cncn3)CC2=O)cc1 (stereo not drawn),10.6%
4,Cc1sc(NC(=S)NC(=O)c2cccs2)nc1-c1ccc(CC(C)C)cc1,13.2%
5,Cc1nc2cc(NC(=O)Nc3cccc(F)c3)ccc2n1C,90.8% (active)
6,COC(=O)C1=C(C(=O)OC)C2(OC1c1ccc(Br)cc1)C(=O)c1ccccc1C2=O (stereo not drawn),-0.809%
7,COc1ccc(C(=O)Nc2ccc(C3(C#N)CCCC3)cc2)cc1OC,92.8% (active)
8,O=C(Nc1cccc(Cl)c1)Nc1ccccc1NS(=O)(=O)c1cccs1,11.3%
9,O=C(Nc1ccc(F)cc1)c1cc2c(s1)CCCC2,90.8% (active)
10,COc1ccc(C)cc1N(C)C(=O)c1coc(=O)c2ccccc12,-8.47%
11,COc1ccc2c(c1OC)C(=O)OC2Nc1nc(-c2ccccc2)cs1 (stereo not drawn),1.85%
12,Nc1nonc1-c1noc(-c2ccc(Br)o2)n1,-7.25%
13,C(=N\Nc1ccc2ccccc2n1)/c1ccc2c(c1)OCO2,93.1% (active)
14,O=C(O)/C=C/C(=O)NNc1ccc([N+](=O)[O-])cc1,69.3% (active)
15,Clc1ccc(Nc2nc(-c3cccs3)cs2)nc1,10.9%
16,Cc1cc(C(=O)N/N=C\C(Br)=C\c2ccccc2)c(C)o1,38.8%
17,CCCOc1ccc(C2=CSC3=NCCN23)cc1Cl,-25.9%
18,O=C(c1ccc(F)cc1)n1c(=S)nc2ccccn21,64.1% (active)
19,CCC1(CC)Cc2ccccc2-c2nc(CCl)[nH]c(=O)c21,1.95%
20,O=C(Nc1ccccc1C(=O)O)c1ccc(N2C(=O)C3CC=CCC3C2=O)cc1 (stereo not drawn),21.2%
21,O=C(O)c1ccc(N/N=C/c2ccc3ncccc3c2)cc1,97.1% (active)
22,O=C(O)c1ccc(N=NN2CCOCC2)cc1,1.65%
23,O=c1ccnc(Nc2ccc(Cl)cc2)[nH]1,-3.3%
24,COc1ccc(/C=N/Nc2ccccc2C(=O)O)cc1,96.1% (active)

row,SMILES,inhibition
1,COC(=O)c1cccc(N(CC(=O)NCC2CCCO2)C(=O)CCC(=O)Nc2cc(C)on2)c1 (stereo not drawn),-7.21%
2,O=C(NCCc1cccc(F)c1)C1CCCN(c2nc3ccccc3s2)C1 (stereo not drawn),12.2%
3,O=C(CSc1nccc(=O)[nH]1)Nc1ccc(N2CCOCC2)c(Cl)c1,2.95%
4,Cc1ccc(CS(=O)Cc2ccc(C(=O)N3CCOCC3)o2)cc1 (stereo not drawn),-6.99%
5,Cc1ccc2c(c1)NCC(C(=O)NC1CCC(C)CC1)O2 (stereo not drawn),-10.8%
6,Cc1c(C(=O)N(C)CCc2cnn(C)c2)oc2c(F)cccc12,3.74%
7,COc1ccc(CNC(=O)Cc2ccc(-c3ccccc3)cc2)cc1OC,-1.75%
8,CC1(C)CC(=O)C(C=NCCN2CCN(C(=S)Nc3cccc(Cl)c3)CC2)=C(O)C1,0.407%
9,COc1ccc(OC)c(S(=O)(=O)NCCC(C)C)c1,0.429%
10,O=C(c1ccc(F)cc1)n1cc(C(=S)N2CCOCC2)c2ccccc21,-5.7%
11,COc1cccc(NC(=O)c2ccc3c(SCC(=O)O)c4c(nc3c2)CCCC4)c1,-3.32%
12,Cc1cccc(NS(=O)(=O)c2cccc(C(=O)NNC(=O)c3ccccc3O)c2)c1,50.1% (active)
13,CNS(=O)(=O)c1ccc(NC(=O)Nc2ccc3c(c2)OCO3)cc1,-9.35%
14,CN(CC(=O)Nc1ccc(Cl)cc1)CC(=O)Nc1cccc2ccccc12,-2.39%
15,CN(C(=O)Nc1ccc(Cl)cc1)n1cnc2ccccc2c1=O,-6.28%
16,Clc1ccc(CSc2nnc([C@@H]3CCCN3)o2)cc1,-0.161%
17,Cc1noc(C)c1/C=N/Nc1ccc2ccccc2n1,-8.03%
18,COc1ccc(C2=NN(c3nc4ccccc4s3)C(=O)C2)cc1,10.1%
19,O=C(Nc1ccc(C2CC2(Cl)Cl)cc1)c1cccc([N+](=O)[O-])c1 (stereo not drawn),50.5% (active)
20,N#Cc1c(N)sc2c1CCN(C(=O)OCc1ccccc1)C2,2.15%
21,O=C(CNCc1ccco1)Nc1cc(S(=O)(=O)N2CCOCC2)ccc1N1CCCC1,-6.3%
